Assay results published in PubChem BioAssay AID1209 (Sanford-Burnham Center for Chemical Genomics, 2008).
The campaign covered roughly 190,000 compounds. About 810 (0.43%) were called active. Cut-off read from the data, not from the text of the source: active = inhibition above about 50%; inactive = the rest. Shown is part of a subset that was picked to be rich in actives.

Each compound was assayed against Mannose-6-phosphate isomerase (Homo sapiens) (UniProt P34949) (assay: inhibitors of human PMI, primary screen, biochemical, fluorescence intensity, coupled assay (AID 1209;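 note: plate controls were DMSO vehicle for no effect and wells lacking substrate for full effect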)). Settings: purified PMI enzyme, at 20 µM, active compounds read high.
Mannose-6-phosphate isomerase (Homo sapiens), sequence (P34949 whole entry, looked up): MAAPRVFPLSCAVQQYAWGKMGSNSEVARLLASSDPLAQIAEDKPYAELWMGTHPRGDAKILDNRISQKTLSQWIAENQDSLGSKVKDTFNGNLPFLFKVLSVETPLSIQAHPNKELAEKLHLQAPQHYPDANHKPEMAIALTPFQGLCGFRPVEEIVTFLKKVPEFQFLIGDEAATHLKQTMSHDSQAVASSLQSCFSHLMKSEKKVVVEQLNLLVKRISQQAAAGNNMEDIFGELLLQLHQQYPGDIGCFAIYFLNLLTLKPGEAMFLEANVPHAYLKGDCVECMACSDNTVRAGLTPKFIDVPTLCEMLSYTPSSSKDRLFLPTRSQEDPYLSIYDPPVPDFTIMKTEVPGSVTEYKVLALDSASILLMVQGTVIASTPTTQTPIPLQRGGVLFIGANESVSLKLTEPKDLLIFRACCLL
`COc1ccc(NS(=O)(=O)c2ccc(N3CCOCC3)c(NC(=O)c3ccc(OC)cc3)c2)cc1` was tested, and the inhibition was 9.7% (inactive). With `COc1ccc(N2CCC(CNS(=O)(=O)c3cccc(C(F)(F)F)c3)C2)cc1` (centres undefined) the inhibition was 65.5% (active). With `Cc1cc2n(n1)SC(Nc1cc(Cl)ccc1Cl)N2` (centres undefined) the inhibition was 19.6% (inactive). With `COc1ccc(C(c2sc3nc(C)nn3c2O)N2CCCCC2)cc1` (centres undefined) the inhibition was -1.5% (inactive). With `C(=N/n1c2ccccc2c2ccccc21)/c1ccco1` the inhibition was 18.5% (inactive). For `COC(=O)C(C(=O)OC)=C(/C=C/C=C/N(C)C)N(C)C`, the inhibition was 2.5% (inactive). For `COc1ccc(N/C=C2\CCc3ccccc3C2=O)cc1`, the inhibition was 97.9% (active). For `CCOC(=O)c1[nH]c2ccc(OC)cc2c1NC(=O)/C=C/c1ccc2c(c1)OCO2`, the inhibition was -2.7% (inactive). With `Cc1ccc2c(c1)cc(CN(Cc1ccc3c(c1)OCO3)S(=O)(=O)c1ccccc1)c1nnnn12` the inhibition was 12.1% (inactive). `CCOC(=O)c1c(C)oc2c1cc(O)c1ccccc12` was tested, and the inhibition was 13.4% (inactive). For `COc1ccc(Br)cc1C1CC(=O)N2CN(C)CSC2=C1C#N` (centres undefined), the inhibition was 27.6% (inactive). With `Cc1ccc(Nc2c([N+](=O)[O-])c(=O)n(C)c3ccccc23)cc1` the inhibition was 3.9% (inactive). In the case of `COc1cccc(/C=N/NC(=O)c2ccccc2)c1OS(=O)(=O)c1ccccc1`, the inhibition is reported as 2.4% (inactive). For `Cn1cc2ccc(N)cc2n1`, the inhibition was 72.9% (active). With `CCCCC(=O)Nc1sc(C(=O)N(CC)CC)c(C)c1C(=O)OC` the inhibition was 58.3% (active). For `O=C1CSc2ccc(C(=O)Nc3cccc(S(=O)(=O)Nc4ccc(Br)cc4)c3)cc2N1`, the inhibition was 62.8% (active). For `COCCCn1c(-c2ccco2)nc2ccccc2c1=O`, the inhibition was -0.1% (inactive). With `COC(=O)CCSc1cc(NCCOC(C)=O)c([N+](=O)[O-])c2nonc12` the inhibition was 4.9% (inactive). `O=C(NCC1CCCO1)C1CC1(c1ccccc1)c1ccccc1` (centres undefined) was tested, and the inhibition was 108% (active). `CN(Cc1ccccc1)C(=S)Nc1cccnc1` was tested, and the inhibition was 0.8% (inactive). In the case of `Oc1ccc(-c2cn3c(n2)SCC3)cc1O`, the inhibition is reported as 59.5% (active). With `Oc1c(CN2CCCCC2)cc(COCc2ccccc2)c2cccnc12` the inhibition was 46.6% (inactive). With `Cc1c(N2C(=O)/C(=C3/C(=O)N(C)c4ccccc43)SC2=S)c(=O)n(-c2ccccc2)n1C` the inhibition was 11.1% (inactive). `Cc1csc(NC(=O)C2CCCN(S(=O)(=O)c3ccc4c(c3)oc(=O)n4C)C2)n1` (centres undefined) was tested, and the inhibition was 13.4% (inactive). With `O=C(O)CCn1cc(/C=C2\SC(=S)NC2=O)c(-c2ccccc2)n1` the inhibition was -4.7% (inactive). With `CCOC(=O)c1cccc(NC(=O)CSc2nnnn2C)c1` the inhibition was -7.4% (inactive). `CCOc1cccc(OCCOCCOc2ccccc2C(C)=O)c1` was tested, and the inhibition was 4.1% (inactive). For `O=C(Nc1ccc(N2CCCCCC2)cc1)c1ccccc1Cl`, the inhibition was 21.5% (inactive). `COc1cc(/C=N/Nc2ccccn2)ccc1OCC(C)C` was tested, and the inhibition was -6.3% (inactive). With `COc1cc(/C=C2\SC(c3ccc(C)cc3)=NC2=O)ccc1O` the inhibition was 14.1% (inactive). With `CCOC(=O)C1=C(C)NC(SC(C)=O)=NC1c1ccc(OC(C)=O)c(OC)c1` (centres undefined) the inhibition was 17.5% (inactive). With `COc1cc(/C=C2\NC(=S)N(C)C2=O)ccc1O` the inhibition was -2.1% (inactive). With `CC(C)Oc1ccc(OCCn2c(=S)[nH]c3c(N)ncnc32)cc1` the inhibition was 54.9% (active). For `CSc1ccccc1NC(=O)CN(C)Cc1ccc(Br)cc1`, the inhibition was 16% (inactive). In the case of `CC(C)CN(CC(C)C)S(=O)(=O)N1CCC(C(=O)NCc2cccnc2)CC1`, the inhibition is reported as 55.2% (active). For `Cc1ccc2nc3c(c(N)c2c1)CCN3c1ccccc1`, the inhibition was 0.5% (inactive). `c1ccc(N2CCN(c3c4c(nc5ncnn35)CCC4)CC2)cc1` was tested, and the inhibition was 68.8% (active). For `COc1cccc(OCc2nc(-c3cccc([N+](=O)[O-])c3)no2)c1`, the inhibition was 4.9% (inactive). `CCN1CCN(C(=O)C(C)Nc2cc(Cl)c(OC)cc2OC)CC1` (centres undefined) was tested, and the inhibition was 26.6% (inactive). For `O=C(Nc1nc2ccc(S(=O)(=O)N3CCCC3)cc2s1)C1CCCCC1`, the inhibition was 7.3% (inactive). For `CC1CCc2c(sc(NC(=O)COC(=O)C3CCCO3)c2C#N)C1` (centres undefined), the inhibition was -3.7% (inactive). With `COc1ccc(-n2c(=S)[nH]c3sc4c(c3c2=O)CCc2ccccc2-4)cc1` the inhibition was 57.8% (active). With `COC(=O)[C@@]1(Cc2ccc(F)cc2)[C@H]2c3cc(C(=O)N4CCCC4)n(CCO)c3C[C@H]2CN1C(=O)c1ccccc1` the inhibition was 1.6% (inactive). `Cc1ccc(NS(=O)(=O)c2ccccc2[N+](=O)[O-])cc1C` was tested, and the inhibition was -10.7% (inactive). With `CN(C)/C=C(\C(=O)c1ccc(F)cc1F)c1nnnn1-c1ccccc1` the inhibition was -3.7% (inactive). With `COc1cc(-c2cc(=O)c3ccccc3o2)ccc1O` the inhibition was 5.9% (inactive). With `CCOC(=O)C1C(=O)NC(SCC(=O)OC)=C(C#N)C1c1ccccc1OCC` (centres undefined) the inhibition was 14.3% (inactive). `O=C(NCc1ccncc1)c1cncc(Br)c1` was tested, and the inhibition was 2% (inactive). In the case of `CCOC(=O)/C(C)=C1\NC(C)(C)Cc2ccccc21`, the inhibition is reported as 94.7% (active). In the case of `Cn1c(N)c(C(=O)NCc2ccccc2)sc1=S`, the inhibition is reported as 12.3% (inactive). `COc1ccc(C2(c3ccc(O)cc3O)CC(c3ccccc3Cl)NC(=S)N2)cc1` (centres undefined) was tested, and the inhibition was 11.9% (inactive). With `COc1ccc(-c2csc(NC(=O)C3CC(=O)N(c4ccc5c(c4)OCCO5)C3)n2)cc1` (centres undefined) the inhibition was 5.8% (inactive). In the case of `Cc1cc(C)cc(N2C(=O)c3nccnc3C2=O)c1`, the inhibition is reported as 1.6% (inactive). With `C=CCOc1c(Cl)cc(CNc2ccc(C)c(Cl)c2)cc1OC` the inhibition was 13.1% (inactive). In the case of `CCOC(=O)c1sc(NC(=O)CSc2nnnn2-c2ccc(C)cc2)c(C(=O)OCC)c1C`, the inhibition is reported as 12.2% (inactive). In the case of `NNC(=O)COc1ccc(F)cc1`, the inhibition is reported as 15.9% (inactive). `COc1ccc(-c2cc(=O)c3cc(OC)ccc3o2)cc1` was tested, and the inhibition was -5% (inactive). With `CCOC(=O)CC1C(=O)NCCN1C(=O)c1c(F)cccc1F` (centres undefined) the inhibition was 50.5% (active). In the case of `COC(=O)c1ccc(COC(=O)C23CC4CC(CC(O)(C4)C2)C3)o1`, the inhibition is reported as 1.1% (inactive). `O=C(Nc1ccc(N=Nc2ccccc2)cc1)c1ccccc1Cl` was tested, and the inhibition was 2.6% (inactive). For `CCCCNC(=O)CC1S/C(=N/N=C/c2ccc(OC)cc2)NC1=O` (centres undefined), the inhibition was -7.8% (inactive). In the case of `On1nnc2ccc3ccccc3c21`, the inhibition is reported as -9.6% (inactive). In the case of `Nc1ccc2nn(-c3cccc4ccccc34)nc2c1`, the inhibition is reported as 42.9% (inactive). In the case of `Oc1ccc2ccccc2c1C=Nc1ccc(N2CCOCC2)cc1`, the inhibition is reported as 35.2% (inactive). For `CC[n+]1c(C)sc2c3ccsc3ccc21`, the inhibition was 66.7% (active). With `COC(=O)c1cccc(-n2[nH]nnc2=S)c1` the inhibition was 64.8% (active). For `COc1cccc(NC(=O)Nc2ccc3nsnc3c2)c1`, the inhibition was 1.7% (inactive). With `O=C(NCCc1c[nH]c2ccccc12)c1cccc(S(=O)(=O)Nc2ccccc2Cl)c1` the inhibition was 20.2% (inactive). In the case of `COc1ccc(NC(=S)Nc2ccc3nsnc3c2)cc1`, the inhibition is reported as 64.2% (active). With `COc1ccc(NC(=O)CSc2nnc(Cn3cnc4ccccc43)o2)cc1` the inhibition was 4.8% (inactive). With `Cc1ccc(/C=N/NC(=O)CN2CCN(S(=O)(=O)c3ccc(Br)cc3)CC2)s1` the inhibition was 4.9% (inactive). With `Oc1c(C=Nc2cccc3nsnc23)ccc2ccccc12` the inhibition was 70.7% (active). With `O=C(/C=C/c1ccc(S(=O)(=O)NCc2ccco2)cc1)NCc1cccc(Cl)c1` the inhibition was 0.4% (inactive). For `O=C1CCC([N+](=O)[O-])C(c2cccc3ccccc23)N1` (centres undefined), the inhibition was 101% (active). With `Cc1cccc(C(=O)Nc2ncc(CN3CCOCC3)s2)c1` the inhibition was 4.7% (inactive). For `c1ccc(Nc2cccc(Nc3ccccc3)c2)cc1`, the inhibition was 21% (inactive). With `CC(C)[C@H](NC(=O)c1ccccc1)C(=O)OCC(=O)N1CC(=O)Nc2ccccc21` the inhibition was 14.2% (inactive). For `CCCn1nnnc1NC(=O)c1cc(Br)ccc1OC`, the inhibition was 0.2% (inactive). In the case of `O=C1OC(Nc2ccc3ncccc3c2)c2ccccc21` (centres undefined), the inhibition is reported as 62.7% (active). `CC(=O)c1cc2c(O)c(O)ccc2o1` was tested, and the inhibition was 81.1% (active). With `O=C(COc1ccc(C(=O)NCCc2ccccc2)cc1)Nc1ccccc1` the inhibition was 9.8% (inactive). `Cc1cc(NC(=O)c2cc(-c3ccccc3)on2)n(-c2ccccc2)n1` was tested, and the inhibition was 0.3% (inactive). For `COc1ccc2c(c1)-c1nc(/N=C/c3ccccc3O)sc1CC2`, the inhibition was 70% (active). In the case of `Cc1cc(OCC(O)CN)ccc1Cl` (centres undefined), the inhibition is reported as -8.6% (inactive). For `COc1ccc(CN2C(=O)NC3(CCOc4ccccc43)C2=O)cc1F` (centres undefined), the inhibition was 7.7% (inactive). With `COc1cc(N=C2C(=O)N3c4c(cccc42)C(C)=CC3(C)C)cc(OC)c1` the inhibition was 34.1% (inactive). In the case of `Nc1ccccc1Oc1c(F)c(F)c(Oc2ccccc2N)c(F)c1F`, the inhibition is reported as 18.8% (inactive). For `Cc1ccc(C)c(C(=O)COC(=O)c2cc(Cl)nc3ccccc23)c1`, the inhibition was 12.6% (inactive). In the case of `Cc1noc(C(=O)Nc2c(C)n(C)n(-c3ccccc3)c2=O)c1Cl`, the inhibition is reported as -5.9% (inactive). With `Cc1cc(C(=O)Nc2ccc(C(=O)O)cc2)c(-c2ccccc2)o1` the inhibition was 4% (inactive). In the case of `CC(C)C(=O)NCCc1nc2ccccc2n1CCOc1ccccc1`, the inhibition is reported as -1.6% (inactive). For `COC(=O)c1ccc(C(=O)OC)c(NC(=O)COC(=O)c2ccc(OC)c(OC)c2OC)c1`, the inhibition was 7.2% (inactive). For `CC(NC(=O)Nc1ccc2c(c1)OCO2)C1CCCO1` (centres undefined), the inhibition was 0.5% (inactive). For `CCOC(=O)c1sc(NC(=O)c2cc(-c3ccccc3)nc3ccccc23)c(C#N)c1C`, the inhibition was 79% (active). `O=C(Nc1nc(-c2ccccc2)cs1)C1COc2ccccc2O1` (centres undefined) was tested, and the inhibition was 9.1% (inactive). `CCOC(=O)C[n+]1c(C)sc2ccc(OC)cc21` was tested, and the inhibition was 3.3% (inactive). `Oc1ccc(CN2CCCCC2)c2cccnc12` was tested, and the inhibition was 43.3% (inactive). For `Cc1ccc(-n2c(N)c(C(=O)N3CCN(C)CC3)sc2=S)cc1`, the inhibition was 2.7% (inactive). `CCOC(=O)N1CCC(N2Cc3cccc(C(=O)Nc4cccc(F)c4)c3C2=O)CC1` was tested, and the inhibition was -24.4% (inactive). For `O=C(NNC(=O)C(c1ccccc1)c1ccccc1)c1ccccn1`, the inhibition was 10.3% (inactive). For `CC(NC(=O)C(=O)N/N=C\c1cccc([N+](=O)[O-])c1)c1ccccc1` (centres undefined), the inhibition was 10.5% (inactive). For `O=c1cc(-c2ccc(O)c(O)c2)oc2cc(O)c(C3OC(CO)C(O)C(O)C3O)c(O)c12` (centres undefined), the inhibition was 45.4% (inactive). For `CCC(CC(C)(C)O)C(=O)NNC(=S)Nc1ccccc1` (centres undefined), the inhibition was 3.1% (inactive). With `Cc1ccc(C2CC(=O)N3CN(Cc4ccco4)CSC3=C2C#N)cc1` (centres undefined) the inhibition was 29.7% (inactive).
